Laboratory results from PubChem BioAssay (EPA / NIEHS).
Inconclusive results are not listed. Calls of active or inactive are those of the source. Rule for the calls: active = hit-call score of the fitted dose curve at least 0.9, where 1 is the maximum; inconclusive = response in the unintended direction; inactive = score below 0.9.

molecular target: guinea pig Opioid, Kappa 1 Receptor (OpiateK), OPRK1 (gene 100135587) (UniProt P41144); test: NVS_GPCR_gOpiateK: NovaScreen (NVS) G Protein-Coupled Receptor Assay for guinea pig Opioid, Kappa 1 Receptor (OpiateK) (AID 2283252);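 note: active means reduced radioligand binding relative to DMSO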
Procedure: NVS_GPCR_gOpiateK is a biochemical, single-readout assay that uses extracted gene-proteins from Guinea pig cerebellar membranes in a tissue-based cell-free assay. Measurements were taken 2 hours after chemical dosing in a 48-well plate.NVS_GPCR_gOpiateK is one of one assay component(s) measured or calculated from the NVS_GPCR_gOpiateK assay. It is designed to make measurements of radioligand binding, a form of binding reporter, as detected with scintillation counting signals by Filter-based radiodetection technology.Data from the assay component NVS_GPCR_gOpiateK was analyzed into 1 assay endpoint. This assay endpoint, NVS_GPCR_gOpiateK, was analyzed in the positive analysis fitting direction relative to DMSO as the negative control and baseline of activity. Using a type of binding reporter, loss-of-signal activity can be used to understand changes in the binding as they relate to the gene Oprk1. Furthermore, this assay endpoint can be referred to as a primary readout, because the performed assay has only produced 1 assay endpoint. To generalize the intended target to other relatable targets, this assay endpoint is annotated to the gpcr intended target family, where the subfamily is rhodopsin-like receptor.
Binding assays used specific radioligands (tritiated, iodinated) with non-radioactive competitive displacement ligands in agonist or antagonist protocols (as indicated) and various reference compounds and inhibitors to titrate specific binding to receptors and transporters. Most enzyme assays (CYPs, kinases, phosphatases, proteases, HDACs) used recombinant protein and specific substrates (fluorescence mostly, some colorimetric and radioactive) and inhibitors, followed by a biochemical separation of substrate and product. All assays for the biochemical HTS were initially run in duplicate at a single concentration (10 uM for CYP450 assays and 25 uM for all others). […] Each assay was run with positive and negative controls, and concurrent controls on every plate. The follow-up (secondary) screen tested active chemical-pairs in concentration series, as well as a few additional assays not tested in the primary screen, some selected negative inactives, and several cases re-run in the concentration series for confirmatory purposes.

guinea pig Opioid, Kappa 1 Receptor (OpiateK), OPRK1 (gene 100135587), sequence (P41144 whole entry, looked up): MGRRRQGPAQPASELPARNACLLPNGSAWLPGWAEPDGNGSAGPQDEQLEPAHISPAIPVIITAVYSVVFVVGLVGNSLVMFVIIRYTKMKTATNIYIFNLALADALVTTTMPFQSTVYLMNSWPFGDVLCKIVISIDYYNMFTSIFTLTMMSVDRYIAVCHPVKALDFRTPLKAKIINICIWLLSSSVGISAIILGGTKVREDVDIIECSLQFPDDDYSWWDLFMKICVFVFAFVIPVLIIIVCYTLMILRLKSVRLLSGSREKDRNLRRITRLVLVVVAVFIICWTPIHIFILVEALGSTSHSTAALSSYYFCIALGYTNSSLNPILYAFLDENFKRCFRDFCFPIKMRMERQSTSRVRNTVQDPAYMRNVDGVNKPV

| Structure (SMILES) | outcome | AC50 |
| --- | --- | --- |
| O=C1CCCCC1 | inactive |  |
| O=C(N[C@@H](c1ccccc1)[C@@H]1CCCCN1)c1cccc(C(F)(F)F)c1Cl |  | 0.641 µM (active) |
| CN(C)CCCN1c2ccccc2Sc2ccc(Cl)cc21 |  | 10.1 µM (active) |
| O=C(O)c1[nH]n(-c2ccc(S(=O)(=O)O)cc2)c(=O)c1N=Nc1ccc(S(=O)(=O)O)cc1 |  | 43.3 µM (active) |
| CSc1ccc(Oc2ccc(S(N)(=O)=O)cc2CN(C)C)cc1C |  | 13.5 µM (active) |
| CCN(CC)CCOc1ccc(C(=C(Cl)c2ccccc2)c2ccccc2)cc1 | inactive |  |
| CN(C)C(=O)NC1(c2ccccc2)CCN(CC[C@@]2(c3ccc(F)c(F)c3)CN(C(=O)c3ccccc3)CCO2)CC1 |  | 3.94 µM (active) |
| CCCCc1nc2cccnc2n1Cc1ccc(-c2ccccc2-c2nnn[nH]2)cc1 |  | 10 µM (active) |
| COc1ccc(OC(F)(F)F)cc1CN[C@H]1CCCN[C@H]1c1ccccc1 |  | 25 µM (active) |
| CN(C)C(=O)NC1(c2ccccc2)CCN(CCC[C@]2(c3ccc(Cl)c(Cl)c3)CCCN(C(=O)c3ccccc3)C2)CC1 |  | 3.56 µM (active) |
| CCC(C)N(C)C(=O)c1cc2ccccc2c(-c2ccccc2Cl)n1 (stereo unspecified) |  | 1.91 µM (active) |
| O=C1OC(c2ccc(O)cc2)(c2ccc(O)cc2)c2ccccc21 |  | 4.09 µM (active) |
| NC(=Nc1ccccc1)Nc1ccccc1 |  | 25 µM (active) |
| O=Cc1ccccc1C=O |  | 9.81 µM (active) |
| CC(C)(O)c1ccc(CNC(=O)c2cccnc2Oc2ccc(F)cc2)cc1 | inactive |  |
| CCc1cc(C2=C(C(=O)O)N(c3ccccc3C(F)(F)F)S(=O)(=O)c3ccccc32)cc2c1OCO2 | inactive |  |
